Screening data (PubChem BioAssay)
A selection: hits, their analogues and other compounds. The true share with any hit is near 32%.
CYP2C19 activ – cytochrome P450 2C19 (human) activation | recombinant CYP2C19, luciferin-H EGE luminescence; active compounds read high; 0 = fully inhibited enzyme, 1 = untreated enzyme | activation factor at 5 µM | 96,000 tested, under 10 active;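 active means activation factor of at least 2 at 5 µM in the primary screen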;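 further: 0 = wells with 2.5 mM tranylcypromine and 1 = vehicle-only wells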
Target sequence (P33261 whole entry, looked up): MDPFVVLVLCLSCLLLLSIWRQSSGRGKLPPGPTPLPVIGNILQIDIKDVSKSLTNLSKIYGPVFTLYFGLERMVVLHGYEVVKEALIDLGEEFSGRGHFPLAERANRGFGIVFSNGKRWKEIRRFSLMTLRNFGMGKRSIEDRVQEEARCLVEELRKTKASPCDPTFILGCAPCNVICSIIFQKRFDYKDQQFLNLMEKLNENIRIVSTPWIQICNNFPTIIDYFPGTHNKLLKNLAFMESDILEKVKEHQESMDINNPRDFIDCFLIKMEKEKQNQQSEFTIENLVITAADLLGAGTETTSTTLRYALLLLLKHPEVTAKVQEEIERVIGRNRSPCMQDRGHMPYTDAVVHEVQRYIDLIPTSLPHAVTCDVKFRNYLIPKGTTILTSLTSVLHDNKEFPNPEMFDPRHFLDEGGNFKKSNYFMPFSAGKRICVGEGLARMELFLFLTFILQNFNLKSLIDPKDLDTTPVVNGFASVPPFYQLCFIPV
PostGolgi ctrl – growth of the yeast control strain, post-Golgi counter-screen; efflux-deficient yeast background strain, growth absorbance A615, 16 h; inhibition, % at 10 µM; actives 5% (n = 98,000)
PostGolgi yeast – growth inhibition of a yeast mutant, post-Golgi transport screen; post-Golgi transport phenotypic cell assay; inhibition, % at 10 µM; actives 0.9% (n = 98,000); AID 739;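 further: yeast cells grown in 1536-well plates; yeast grown about 18 h at 30C before absorbance read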
CYP2C19 inhib – human CYP2C19 inhibition | P33261 | CYP2C19 Supersomes, luciferin-H EGE luminescence, 30 min | inhibition, % at 5 µM | actives 21% (n = 96,000);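 active means CYP2C19 inhibition above a set limit at 5 µM in the primary screen, cut at about 50% in these data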;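 further: plate controls were negative control wells for no effect and 2.5 mM tranylcypromine positive control for full effect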
CYP2C9 inhib – blocks human cytochrome P450 2C9 | actives 20% (n = 96,000) | CYP2C9 Supersomes, luciferin-H conversion, luminescence | inhibition, % at 5 µM | P11712;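 active means blocking of liver enzyme CYP2C9 beyond about 50% at 5 µM, limit read from the data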
CYP2C9 act – increases human cytochrome P450 2C9 activity | P11712 | recombinant CYP2C9, luciferin-H conversion, luminescence; active compounds read high; factor 1 = untreated enzyme, 0 = blocked | activation factor at 5 µM | actives 1.4% (n = 96,000) | AID 1024;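 active means activation factor of 2 or more for CYP2C9 at a 5 µM dose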;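 further: 0 = sulfaphenazole-blocked wells and 1 = vehicle-only wells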
* hit, by the source's call; . = not tested or not shown. Unless noted, no stated cut-off is given here; in the data, active means inhibition above about 30%; inactive means the rest.

SMILES | CYP2C19 activ | PostGolgi ctrl | PostGolgi yeast | CYP2C19 inhib | CYP2C9 inhib | CYP2C9 act
O=C(NCc1ccc2c(c1)OCO2)c1cccs1 | 0.1 | 8 | 1 | 93* | 67* | 0.3
O=C(NCCN1CCN(c2ccccc2)CC1)C1CCN(S(=O)(=O)N2CCOCC2)CC1 | 1 | 4 | -3 | 3 | 10 | 0.9
CCOC(=O)c1c(C)nc2sc3c(=O)n(-c4ccc(C(C)=O)cc4)cnc3c2c1-c1ccc(OC)cc1 | 0.3 | 15 | -4 | 70* | 76* | 0.2
CCOc1cc(-c2c(C#N)c(=O)[nH]c3c2c(C)nn3-c2ccc(F)cc2)ccc1O | 0.9 | 2 | -6 | 12 | 91* | 0.1
CC(C)Sc1nc2sc3c(c2c2nnc(SCC(=O)NCc4ccco4)n12)CCCC3 | 0.2 | 24 | -5 | 77* | 94* | 0.1
Cc1csc2nc(CNS(=O)(=O)c3ccc4c(c3)OCCO4)cn12 | 0.4 | 11 | -1 | 64* | -14 | 1.1
CC(C)(C)c1ccc(C(=O)CC(=O)c2cc(Cl)ccc2O)cc1 | 0.4 | 28 | 2 | 57* | 60* | 0.4
O=C1CCC(/C=C/c2ccccc2)=NN1Cc1ccc(Cl)c(Cl)c1 | 0.6 | 60* | 23 | 44 | 73* | 0.3
COCCNC(=O)c1cc2c(=O)n3cccc(C)c3nc2n(Cc2ccncc2)c1=N | 0.5 | 1 | 0 | 51* | 39 | 0.6
O=C(Nc1nc2ccc(S(=O)(=O)N3CCCCC3)cc2s1)C1CCCO1 (stereo unspecified) | 0.9 | 12 | -5 | 7 | 77* | 0.2
O=C(CSc1ccccc1Cl)N1CCC(c2nc3ccccc3s2)CC1 | 0.6 | 64* | 13 | 39 | 46 | 0.5
CC(=O)c1ccc(NC(=O)CSc2nnc(Cn3c(=O)sc4ccccc43)n2C)cc1 | . | 7 | 3 | . | . | .
Cc1ccc2[nH]c(=O)c(CN(Cc3ccco3)S(=O)(=O)c3c(C)ccc4nsnc34)cc2c1 | 0.9 | 3 | -4 | 10 | 14 | 0.9
COc1ccc(C(=S)N2CCCC2)cc1C | 0.1 | 9 | -1 | 91* | -42 | 1.4
Cc1cccc(NC(=O)C2CCCN(S(=O)(=O)c3cccc4nsnc34)C2)c1 (stereo unspecified) | 0.7 | 5 | 21 | 27 | 40 | 0.6
COc1ccccc1OCC(=O)Nc1cccc(N(C)S(C)(=O)=O)c1 | 0.2 | 0 | 0 | 83* | 47 | 0.5
Cc1ccccc1-c1nc(CN2CCC(C(=O)NCc3cccs3)CC2)c(C)o1 | 0.7 | 8 | -8 | 31 | 42 | 0.6
Nc1nc(CN2CCCCCC2)nc(Nc2ccccc2)n1 | 0.9 | -4 | -5 | 11 | 1 | 1
CCn1nnnc1NCc1cccn1C | 0.7 | 3 | 6 | 26 | 76* | 0.2
C=C(C)c1nc(N)nc(N)n1 | 1 | 3 | 0 | -2 | 3 | 1
COc1ccc(OC)c2[nH]c(=O)c(CCNC(=O)c3ccc(Br)o3)cc12 | 0.2 | -4 | -4 | 77* | -58 | 1.6
CCOC(=O)c1nnn(-c2nonc2N)c1CNC(C)C | 0.5 | 7 | -3 | 49 | 11 | 0.9
CCOc1cccc(Nc2cc3n(c(=O)n2)CCc2cc(OC)c(OC)cc2-3)c1 | 0.6 | 12 | -6 | 37 | 25 | 0.7
Cc1ccc(C2=NCCNC2=O)c(C)c1 | 1 | 4 | -8 | -3 | 5 | 0.9
COC(=O)Nc1ccc2c(c1)N(C(=O)CCN1CCN3CCCC3C1)c1ccccc1S2 (stereo unspecified) | 1 | 1 | 20 | -3 | 10 | 0.9
SMILES | CYP2C19 activ | PostGolgi ctrl | PostGolgi yeast | CYP2C19 inhib | CYP2C9 inhib | CYP2C9 act
Cc1cc(Nc2ccc(F)cc2C)n2nc(C)nc2n1 | 1.2 | 7 | -9 | -19 | -13 | 1.1
CCn1c(SCc2ccc(OC)cc2)nnc1-c1ccncc1 | 0.1 | 4 | -8 | 92* | 12 | 0.9
COC(=O)c1[nH]c2ccc(Cl)cc2c1NC(=O)CCN1CCN(C2CCCCC2)CC1 | 0.4 | 8 | 14 | 55* | 9 | 0.9
Fc1ccccc1N1CCN(c2nc3ccccc3n3nnnc23)CC1 | 0.7 | 11 | 0 | 25 | 13 | 0.9
CCCn1nnc(NC(=O)c2ccc(Br)o2)n1 | 0.7 | -6 | -1 | 26 | 36 | 0.6
CCOc1ccc2cc(C#N)c(SCC(=O)N3CCC(C)CC3)nc2c1 | 0.8 | 23 | -10 | 22 | 63* | 0.4
CCN1C(=O)CC(C(=O)Nc2ccc(F)cc2)SC1=Nc1cccc(OC)c1 (stereo unspecified) | 0.4 | 25 | -3 | 62* | 84* | 0.2
COc1ccc(OCc2nc(N)nc(Nc3ccc(C)cc3)n2)cc1 | 0.8 | 53* | 2 | 21 | 38 | 0.6
O=C(C1CCCCC1)N1CCCc2ccccc21 | 0.3 | -3 | -7 | 67* | 45 | 0.6
Cc1cc(Nc2ccccc2Cl)n2nnnc2n1 | 0.9 | 19 | 1 | 11 | 6 | 0.9
CSc1ccc(S(=O)(=O)N2CCN(Cc3ccc4c(c3)OCO4)CC2)cc1 | 0.7 | 53* | 55* | 26 | 42 | 0.6
Cc1onc(-c2ccccc2)c1C(=O)Nc1cccc2nsnc12 | 0.6 | 12 | -4 | 39 | 10 | 0.9
Cc1cc2ccccc2c(=O)n1CC(=O)NCc1ccco1 | 0.5 | 0 | 2 | 54* | -156 | 2.6*
c1ccc(-c2ccccc2OCCn2cncn2)cc1 | 0 | 1 | 3 | 97* | -80 | 1.8
COCCCNC(=O)c1ccc(NS(C)(=O)=O)cc1 | 1 | -3 | 21 | 0 | 8 | 0.9
CCOC(=O)c1cnc(=O)[nH]c1C | 1.1 | . | . | -9 | -3 | 1
Cc1nc2c(c(N3CCOCC3)n1)OCC(=O)N2 | 1.1 | -3 | -11 | -10 | -8 | 1.1
CSc1nc2ccc(NS(=O)(=O)c3ccc4c(c3)OCCO4)cc2s1 | 0 | 32* | 8 | 100* | 84* | 0.2
COc1ccc(N2CCN(C(=O)C(Cc3ccccc3)n3cccc3)CC2)cc1 (stereo unspecified) | 0.1 | 17 | -9 | 93* | 76* | 0.2
CC1CCN(C(=S)c2ccccc2O)CC1 | 0.1 | 1 | -9 | 94* | 29 | 0.7
COc1ccccc1NC(=O)CSc1nnc(-c2ccccc2)o1 | 0.4 | 17 | -6 | 59* | 15 | 0.9
Cc1ccc(Cl)cc1NC(=O)CSC(N)=O | 0.3 | 9 | -4 | 72* | 27 | 0.7
CCOc1cc(C=C(C(=O)OC)C(=O)OC)ccc1OCc1ccc([N+](=O)[O-])cc1 | 0.8 | 9 | 19 | 22 | 39 | 0.6
